The source of these data is PubChem BioAssay (NCATS).

Results filed as inconclusive are left out. Values without a mark were called inactive. Activity calls are given as the source filed them. Calls follow the shape of the dose curve; as a rule, active = well fitted inhibition curve with a large enough effect; inconclusive = small, poorly fitted or top-dose-only effect; inactive = flat fitted curve, though single readings scatter.
Potency is read from the fitted curve at half-maximal effect.

In the first assay the test system is CP194. Kind of assay: qHTS profiling for inhibitors of Plasmodium falciparum proliferation (AID 504749). Also: nearly all actives have a fitted effect of over 60% in size.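 As to activity, negative = inhibition: 0% = DMSO vehicle and full inhibition = artemisinin control.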 To be noted: P. falciparum in erythrocytes, SYBR Green DNA, 72 h; series mostly up to 28.7 µM; activity, negative = inhibition: at the top concentration. The procedure, abridged:
(§1)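 P. falciparum-infected erythrocytes (0.3% parasitemia, 2.5% hematocrit final) were exposed to compounds for 72 h at 37 C in 5% CO2, then lysed with SYBR Green buffer overnight at room temperature; parasite DNA fluorescence was normalized to artemisinin and DMSO controls.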
On the technique in general: qHTS replaces the single test concentration by a dilution series.
Take `CC/C=C\C/C=C\C/C=C\C/C=C\C/C=C\C/C=C\CCC(=O)O`: the “activity, negative = inhibition” value was -6.02%.

For `COc1cc2c(cc1OC)[C@@H](Cc1cc(OC)c(OC)c(OC)c1)[N+](C)(CCCOC(=O)CC/C=C/CCC(=O)OCCC[N+]1(C)CCc3cc(OC)c(OC)cc3[C@H]1Cc1cc(OC)c(OC)c(OC)c1)CC2` (stereo partly specified), the “activity, negative = inhibition” value was 0.645%.

Turning to `CCCOC(=O)c1ccccc1O`, the “activity, negative = inhibition” value is 3.65%.

On to `CC/C=C\C/C=C\C/C=C\CCCCCCCC(=O)O`, for which the “activity, negative = inhibition” value is -6.8%.

As to `NC(=O)[C@H]1O[C@@H](O)[C@H](O)[C@@H](O)[C@@H]1O`, the “activity, negative = inhibition” value is 4.2%.

On to `CCCCCCCCCCCCOCCCN`, for which the “activity, negative = inhibition” value was -0.0009%.

Take `CC(C)(C)c1ccc2c(S(=O)(=O)O)c(C(C)(C)C)ccc2c1`: the “activity, negative = inhibition” value was 0.0611%.

Turning to `COC(=O)CCC[N+](C)(C)C`, the “activity, negative = inhibition” value was 9.12%.

As to `CNC(=O)OCc1cccc(COC(=O)NC)n1`, the “activity, negative = inhibition” value was -1.46%.

Take `O=C(NCCNCC(O)COc1ccc(O)cc1)N1CCOCC1` (stereo unspecified): the “activity, negative = inhibition” value is -4.31%.

Take `OC[C@H]1O[C@@H]2O[C@H]3[C@H](O)[C@@H](O)[C@@H](O[C@H]4[C@H](O)[C@@H](O)[C@@H](O[C@H]5[C@H](O)[C@@H](O)[C@@H](O[C@H]6[C@H](O)[C@@H](O)[C@@H](O[C@H]7[C@H](O)[C@@H](O)[C@@H](O[C@H]1[C@H](O)[C@H]2O)O[C@@H]7CO)O[C@@H]6CO)O[C@@H]5CO)O[C@@H]4CO)O[C@@H]3CO`: the “activity, negative = inhibition” value is -0.359%.

Regarding `CCCCCCCCCCCCCCCCCCCCCC(=O)Nc1ccn([C@@H]2O[C@H](CO)[C@@H](O)[C@@H]2O)c(=O)n1`, the “activity, negative = inhibition” value was 0.409%.

For `CCCCCCCCCCCCCCCCCC[N+](C)(C)CCC[Si](OC)(OC)OC`, the “activity, negative = inhibition” value is -13%.

In the case of `OB(O)O`, the “activity, negative = inhibition” value is 1.95%.

In the case of `CCOc1ccc(NC(=S)Nc2ccc(OCC)cc2)cc1`, the “activity, negative = inhibition” value was 2.73%.

As to `CC(C)c1nc(N(C)S(C)(=O)=O)nc(-c2ccc(F)cc2)c1/C=C/C(O)CC(O)CC(=O)O` (stereo unspecified), the “activity, negative = inhibition” value is -1.41%.

In the case of `O=C(/C=C/c1cccc(F)c1)NC1CC1`, the “activity, negative = inhibition” value was -1.68%.

A further assay relates to CP201. The description is as above. Particulars: P. falciparum in erythrocytes, SYBR Green DNA, 72 h; series mostly up to 28.7 µM; activity, negative = inhibition: at the top concentration. The method in brief:
as §1
On to `Cc1ccc(C(C)(C)c2ccc(C)cc2)cc1`, for which the “activity, negative = inhibition” value was 1.54%.

As for `N[C@H](CC(=O)O)C(=O)O`, the “activity, negative = inhibition” value is -0.0483%.

Regarding `O=C(O)COc1ccc(CCNS(=O)(=O)c2ccccc2)s1`, the “activity, negative = inhibition” value was -0.207%.

`O=S(=O)(O)CCCS(=O)(=O)O`: the “activity, negative = inhibition” value was 0.573%.

For the molecule `COC(=O)c1ccccc1O`, the “activity, negative = inhibition” value was -6.46%.

`CC1(O)CCC(C(C)(C)O)CC1` (stereo unspecified): the “activity, negative = inhibition” value is -4.91%.

For the molecule `COc1ccc(/C=C/C(=O)O)cc1`, the “activity, negative = inhibition” value is -1.35%.

On to `CC(=O)Nc1c(I)c(C(=O)O)c(I)c(N(C)C(C)=O)c1I`, for which the “activity, negative = inhibition” value was -8.28%.

`Nc1ncnc2c1ncn2[C@H]1CC[C@@H](CO)O1`: the “activity, negative = inhibition” value was 1.15%.

Take `COC(=O)C(CN)c1c[nH]c2ccc(OC)cc12` (stereo unspecified): the “activity, negative = inhibition” value is 0.229%.

Regarding `CC/C(=C(/CC)c1ccc(OP(=O)(O)O)cc1)c1ccc(OP(=O)(O)O)cc1`, the “activity, negative = inhibition” value was -3.4%.

In the case of `CN1c2c(nc(N)[nH]c2=O)NCC1CNc1ccc(C(=O)NC(CCC(=O)O)C(=O)O)cc1` (stereo unspecified), the “activity, negative = inhibition” value is 0.0831%.

`CC(C)(CO)[C@@H](O)C(=O)NCCC(=O)NCCSSCCNC(=O)CCNC(=O)[C@H](O)C(C)(C)CO`: the “activity, negative = inhibition” value was 3.18%.

In the case of `CCCC(=O)O`, the “activity, negative = inhibition” value was 2.7%.

`CCSc1ccc2c(c1)N(CCCN1CCN(C)CC1)c1ccccc1S2`: the “activity, negative = inhibition” value is -0.165% [at 12.8 µM].

As for `CC1=CC(=C(c2ccc(N)cc2)c2ccc(N)cc2)C=CC1=N`, the Potency is 5.36 µM (active).

Consider `CC1=CC(=O)NS(=O)(=O)O1`, for which the “activity, negative = inhibition” value was 1.72%.

For the molecule `CC1CCCCN1CCCOC(=O)c1ccccc1` (stereo unspecified), the “activity, negative = inhibition” value was -5.43%.

Turning to `COC(=O)CC[C@H](N)C(=O)O`, the “activity, negative = inhibition” value was 0.017%.

Turning to `C[C@H](CCC(=O)O)[C@H]1CC[C@H]2[C@@H]3CC[C@@H]4C[C@H](O)CC[C@]4(C)[C@H]3C[C@H](O)[C@]12C`, the “activity, negative = inhibition” value was -7.12%.

Take `CO`: the “activity, negative = inhibition” value was 1.57%.

For the molecule `C=CCN1CCCC1CNC(=O)c1cc(S(N)(=O)=O)cc(OC)c1OC` (stereo unspecified), the “activity, negative = inhibition” value was 0.46%.

In the case of `CC/C=C\C/C=C\C/C=C\C/C=C\C/C=C\C/C=C\CCC(=O)O`, the “activity, negative = inhibition” value is 3.96%.

For the molecule `COc1cc2c(cc1OC)[C@@H](Cc1cc(OC)c(OC)c(OC)c1)[N+](C)(CCCOC(=O)CC/C=C/CCC(=O)OCCC[N+]1(C)CCc3cc(OC)c(OC)cc3[C@H]1Cc1cc(OC)c(OC)c(OC)c1)CC2` (stereo partly specified), the “activity, negative = inhibition” value is 2.21%.

For the molecule `CCCOC(=O)c1ccccc1O`, the “activity, negative = inhibition” value is 2.2%.

In the case of `CC/C=C\C/C=C\C/C=C\CCCCCCCC(=O)O`, the “activity, negative = inhibition” value is -1.05%.

In the case of `NC(=O)[C@H]1O[C@@H](O)[C@H](O)[C@@H](O)[C@@H]1O`, the “activity, negative = inhibition” value is -5.05%.

`CCCCCCCCCCCCOCCCN`: the “activity, negative = inhibition” value is -2.02%.

As for `CC(C)(C)c1ccc2c(S(=O)(=O)O)c(C(C)(C)C)ccc2c1`, the “activity, negative = inhibition” value is -0.641%.

With `COC(=O)CCC[N+](C)(C)C`, the “activity, negative = inhibition” value was 2.03%.

`CNC(=O)OCc1cccc(COC(=O)NC)n1`: the “activity, negative = inhibition” value was 4.29%.

On to `O=C(NCCNCC(O)COc1ccc(O)cc1)N1CCOCC1` (stereo unspecified), for which the “activity, negative = inhibition” value is 0.0459%.

As for `OC[C@H]1O[C@@H]2O[C@H]3[C@H](O)[C@@H](O)[C@@H](O[C@H]4[C@H](O)[C@@H](O)[C@@H](O[C@H]5[C@H](O)[C@@H](O)[C@@H](O[C@H]6[C@H](O)[C@@H](O)[C@@H](O[C@H]7[C@H](O)[C@@H](O)[C@@H](O[C@H]1[C@H](O)[C@H]2O)O[C@@H]7CO)O[C@@H]6CO)O[C@@H]5CO)O[C@@H]4CO)O[C@@H]3CO`, the “activity, negative = inhibition” value was -4.99%.

With `CCCCCCCCCCCCCCCCCCCCCC(=O)Nc1ccn([C@@H]2O[C@H](CO)[C@@H](O)[C@@H]2O)c(=O)n1`, the “activity, negative = inhibition” value is 1.23%.

Consider `CCCCCCCCCCCCCCCCCC[N+](C)(C)CCC[Si](OC)(OC)OC`, for which the “activity, negative = inhibition” value was 2.15%.

`OB(O)O`: the “activity, negative = inhibition” value is -0.631%.

For `CCOc1ccc(NC(=S)Nc2ccc(OCC)cc2)cc1`, the “activity, negative = inhibition” value was 0.152%.

Take `CC(C)c1nc(N(C)S(C)(=O)=O)nc(-c2ccc(F)cc2)c1/C=C/C(O)CC(O)CC(=O)O` (stereo unspecified): the “activity, negative = inhibition” value is 4.65%.

As for `O=C(/C=C/c1cccc(F)c1)NC1CC1`, the “activity, negative = inhibition” value is -0.159%.
